# Sampled rows, rich in hits. Any-hit rate of the full collection: about 2.8%.
# Pol iota inh – qHTS for Inhibitors of Polymerase Iota. Pol iota fluorescent replication assay, 10 min. Potency, µM (titrated, usually from 115 µM), without a hit: top-dose activity, negative = inhibition, usual class: inhibitors. actives 1% (n = 390,000). AID 588590, 2011; note: potency is the fitted concentration of half-maximal effect
#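 Pol iota at 10 nM preincubated 15 min with compounds at room temperature; reaction started with fluorescent substrate, 50 nM final. Fluorescence read kinetically at 0 and 10 min; buffer-only wells as negative control.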
# Pol kappa inh-1 – qHTS for Inhibitors of Polymerase Kappa; Potency, µM (highest dose often 107 µM), for inactives: top-dose activity, negative = inhibition, hits mostly inhibitors; DNA polymerase kappa (Homo sapiens), Q9UBT6; actives 0.53% (n = 400,000); AID 588579, 2011; purified Pol kappa, fluorescent DNA synthesis assay, 10 min; note: potency is the fitted concentration of half-maximal effect; % is set by controls: 0 for no effect and ±100 for the full control effect
#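 First, compounds were pin-transferred onto 10 nM Pol kappa. After 15 min at room temperature, substrate was added to 50 nM final. Fluorescence was then measured kinetically at 0 and 10 min.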
# PI5P4Ka inh – qHTS for Inhibitors of phosphatidylinositol 5-phosphate 4-kinase (PI5P4K) | Phosphatidylinositol 5-phosphate 4-kinase type-2 alpha (Homo sapiens), P48426 | PI5P4Kalpha enzyme, ADP-Glo luminescence, 60 min; hits give low values | max response, % | actives 1.2% (n = 330,000) | AID 652105, 2013; active = max response of -50% or lower; inconclusive = between -30% and -50%; inactive = -30% or higher; note: value at the top dose of about 77 µM; % is set by controls: 0 for no effect and ±100 for the full control effect
#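 Human PI5P4Kalpha with substrate in 0.038 M HEPES pH 7.4, 0.28 mM EGTA, 0.1% CHAPS, 5% DMSO; reaction started with 5 microM ATP (final), 60 min at room temperature. ADP formed read by ADP-Glo luminescence.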
# Pol beta inh-1 – qHTS Assay for Inhibitors of DNA Polymerase Beta; P06746; Pol beta primer extension/strand displacement, fluorescence kinetic; Potency, µM (titrated, usually from 114 µM), for the others: at the highest dose activity change, negative = inhibition, usual class: inhibitors; actives 1.3% (n = 340,000); note: potency is the fitted concentration of half-maximal effect; % is set by controls: 0 for no effect and ±100 for the full control effect
#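 Human Pol beta at 10 nM; strand-displacement substrate 50 nM final. Compound exposure 15 min at room temperature before start, reaction 10 min at room temperature.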
# Pol eta inh-1 – qHTS for Inhibitors of Polymerase Eta; recombinant Pol eta, fluorescent DNA replication assay; Potency, µM (highest dose often 114 µM), for the others: at the highest dose activity change, negative = inhibition, actives largely listed as inhibitors; DNA polymerase eta (Homo sapiens), Q9Y253; actives 1.2% (n = 390,000); AID 588591, 2011; note: potency is the fitted concentration of half-maximal effect; % is set by controls: 0 for no effect and ±100 for the full control effect
#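 Pol eta at 10 nM preincubated with compounds 15 min at room temperature; reaction started with fluorescent substrate (50 nM final) and read kinetically at 0 and 10 min.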
# PI4K2A block – qHTS for small molecular inhibitors of PI4K2A; Phosphatidylinositol 4-kinase type 2-alpha (Homo sapiens), Q9BTU6; purified PI4K2A, ADP-Glo luminescence, 1 h; hits give low values; activity change, negative = inhibition, % at 76.9 µM; actives 0.13% (n = 420,000); AID 1346378, 2018; in the data active = activity change below about -50%; inconclusive = mostly about -30% to -49%;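 note: -100% = wells without enzyme as full effect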
# Target sequence (Q9BTU6 whole entry, looked up): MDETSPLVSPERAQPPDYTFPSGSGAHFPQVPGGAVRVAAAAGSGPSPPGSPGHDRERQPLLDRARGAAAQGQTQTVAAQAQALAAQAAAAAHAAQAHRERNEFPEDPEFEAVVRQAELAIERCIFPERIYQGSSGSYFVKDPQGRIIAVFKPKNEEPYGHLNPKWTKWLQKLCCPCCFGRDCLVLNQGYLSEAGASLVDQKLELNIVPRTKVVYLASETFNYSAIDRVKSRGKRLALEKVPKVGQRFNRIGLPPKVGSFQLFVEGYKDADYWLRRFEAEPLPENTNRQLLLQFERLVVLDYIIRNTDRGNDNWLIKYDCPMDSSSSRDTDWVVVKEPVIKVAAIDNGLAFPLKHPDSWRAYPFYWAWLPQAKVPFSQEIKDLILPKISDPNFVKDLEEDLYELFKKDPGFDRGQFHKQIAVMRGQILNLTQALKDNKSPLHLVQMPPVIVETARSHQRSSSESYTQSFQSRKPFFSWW
#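 ADP-Glo luminescence measured ADP generated by PI4K2A enzyme (4 ug/mL before mixing) with 1.2 mM PI substrate (pre-mix) and 300 microM ATP (pre-mix). Tris pH7.5 buffer with MgCl2, Triton X-100; 1 h reaction at ambient temperature.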
# Pol beta inh-2 – Inhibitors of DNA Polymerase Beta: Hit validation; Pol beta primer extension/strand displacement, fluorescence kinetic; shares compounds with Pol beta inh-1; actives 87% (n = 250); Potency, µM, most hits filed as inhibitors; AID 540280, 2011; calls by dose curve; note: potency is the fitted concentration of half-maximal effect
# Klenow inh – Inhibitors of DNA Polymerase Beta: Hit Validation in Klenow Fragment Assay. Klenow exo- polymerase counter-screen, fluorescent DNA substrate. shares compounds with Pol beta inh-1. AID 540300, 2011. activity change, negative = inhibition, % at 57.1 µM. 250 tested, under 10 active
# HIV RT counter – Inhibitors of DNA Polymerase Beta: Hit Validation in HIV-RT Assay. shares compounds with Pol beta inh-1. 250 tested, under 10 active. HIV-1 RT polymerase activity, counter-screen. activity % (negative = inhibition, positive = activation), % at 57.1 µM
# POLB valid – Inhibitors of DNA Polymerase Beta: Hit Validation in Radiolabeled Extension Assay; shares compounds with Pol beta inh-1; radiolabeled primer extension gel assay, phosphorimager; inhibition, % at 10 µM; actives 91% (n = 110); AID 540325, 2011;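 active = inhibition at 10 µM of 30% or more; inconclusive = no clear call, values can overlap the other calls; inactive = inhibition at 10 µM under 30%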
# POLI cherry-pick – qHTS for Inhibitors of Polymerase Iota: Confirmatory Assay for Cherry-picked Compounds; shares compounds with Pol kappa inh-1; Pol iota primer extension, TAMRA/BHQ fluorescence; Potency, µM, most hits filed as inhibitors; actives 77% (n = 1,500); note: potency is the fitted concentration of half-maximal effect
# Pol kappa inh-2 – qHTS for Inhibitors of Polymerase Kappa: Confirmatory Assay for Cherry-picked Compounds; actives 76% (n = 920); shares compounds with Pol eta inh-1; purified Pol-kappa, fluorescent strand-displacement substrate; Potency, µM, usual class: inhibitors; note: potency is the fitted concentration of half-maximal effect
# Pol eta inh-2 – qHTS for Inhibitors of Polymerase Eta: Confirmatory Assay for Cherry-picked Compounds. shares compounds with Pol eta inh-1. Pol eta primer extension, TAMRA/BHQ fluorescence, 10 min. Potency, µM, most hits filed as inhibitors. actives 64% (n = 2,600). AID 720502, 2013; note: potency is the fitted concentration of half-maximal effect
# ADP-Glo counter – qHTS for Inhibitors of PI5P4K: ADP-Glo counter assay; shares compounds with PI5P4Ka inh; ADP-Glo detection counter-screen, luciferase luminescence, no enzyme; Potency, µM (highest dose often 76.9 µM), inactives show at the highest dose activity change, negative = inhibition, usual class: inhibitors; 1,100 tested, under 10 active
# * marks the source's active call; other numbers are inactive results; ? = inconclusive; . = no result shown; [ ] = remark or other dose. Unless noted, calls come from the whole dose curve; as a rule, active = well fitted curve in the direction sought with a large enough effect; inconclusive = small, poorly fitted or top-dose-only effect, or another doubt; inactive = no such curve, though single readings can be large; an effect the other way counts as inactive or inconclusive.
SMILES,Pol iota inh,Pol kappa inh-1,PI5P4Ka inh,Pol beta inh-1,Pol eta inh-1,PI4K2A block,Pol beta inh-2,Klenow inh,HIV RT counter,POLB valid,POLI cherry-pick,Pol eta inh-2,ADP-Glo counter,others
COc1ccc(C2/C=C\CN(S(=O)(=O)c3ccc(C)cc3)C(Cc3ccccc3)C(=O)N2Cc2ccc(F)cc2)cc1 (stereo not drawn),-4.9%,-7.6%,.,.,.,.,.,.,.,.,.,.,.,
CCOC(=O)c1sc(NC(=O)c2ccc(=O)[nH]c2)nc1C,14.5%,5.5%,-11.4,13.7%,?,2.8,.,.,.,.,.,.,.,
O=C(Nc1cccc(-c2nc3ccccc3s2)c1)c1cc(=O)c2ccccc2o1,34.1%,-11.9%,-11.2,?,?,2.9,.,.,.,.,?,.,.,
Cc1cc(=O)oc2cc(NC(=O)COc3ccccc3[N+](=O)[O-])ccc12,?,-19.3%,-11.8,.,?,0.8,.,.,.,.,?,.,.,
Cc1ccc(-n2cccc2/C=C2/C(=N)N3C(=NC2=O)SN=C3S(C)(=O)=O)cc1,17.8µM*,?,-67.0*,15.8µM*,31.6µM*,-3.8,15.8*,-23.8,19.0,.,84.4*,67.5*,.,
Cc1ccc(NC(=O)c2c3c(nc4ccccc24)CCC3)cc1S(=O)(=O)N(C)C,22.4µM*,79.4µM*,-51.9*,10µM*,?,-5.5,35.5*,-15.7,45.4,89.0*,.,?,3.1%,
O=C(Cc1ccc(S(=O)(=O)N2CCOCC2)s1)Nc1nc2c(s1)CCCC2,?,17.8µM*,-65.9*,7.08µM*,3.98µM*,-22.5,28.2*,-36.5,27.6,99.1*,33.6*,30.1*,-3.2%,Pol kappa inh-2=21.2*
CCC(Oc1ccccc1)C(=O)N1CCN(Cc2cc(=O)n3nc(-c4cccc(C)c4)sc3n2)CC1 (stereo not drawn),-5.6%,-12.6%[60.1 µM],.,-0.1%,-7.6%,2.4,.,.,.,.,.,.,.,
CC1CCC2(CC1)NC(=O)N(CC(=O)Nc1sc3c(c1C(N)=O)CCC3)C2=O (stereo not drawn),11.2µM*,?,-86.8*,5.01µM*,17.8µM*,?,20*,-10.6,?,99.7*,37.7*,19*,.,
O=C(Nc1cccc(S(=O)(=O)NC2=NCCCCC2)c1)c1cc(-c2ccco2)nc2ccccc12,14.1µM*,79.4µM*,-73.0*,7.94µM*,?,?,11.2*,-22.2,24.6,.,.,.,-9.5%,
CCOc1ccc(CCNC(=O)c2ccc(Cl)c(S(=O)(=O)N3CCOCC3)c2)cc1OCC,?,-4.9%,-11.3,.,?,0.1,.,.,.,.,.,.,.,
COc1ccc(C(=O)Nc2cccc(OCc3cc(=O)n4c5c(sc4n3)CCCC5)c2)cc1,1.3%,-10.8%,.,-1.2%,-0.1%,0.4,.,.,.,.,.,.,.,
O=C(C(=Cc1ccc(F)cc1)C(=O)c1ccccc1)c1ccccc1,.,.,6.7,.,.,-0.2,.,.,.,.,.,.,.,
COCCN1C=C2C(=O)C(C)(OC(=O)c3cccs3)C(=O)C=C2C=C1CCCC(=O)OC (stereo not drawn),?,-17.3%,-3.8,2.9%,-6.3%,-14.5,.,.,.,.,.,.,.,
O=C(Cn1cnc2scc(-c3cccc([N+](=O)[O-])c3)c2c1=O)NCc1ccco1,20µM*,79.4µM*,-93.5*,10µM*,20µM*,-14.8,15.8*,-12.4,?,.,47.4*,60.1*,4.5%,Pol kappa inh-2=47.4*
CCOc1ccccc1NC(=O)c1c(NC(=O)CCC(=O)O)sc2c1CCCCC2,?,-30.9%,-10.5,15.4%,?,1.3,.,.,.,.,.,.,0.3%,
N#Cc1c(NC(=O)CSc2ncnc3sccc23)oc(-c2ccco2)c1-c1ccco1,?,44.7µM*,-79.3*,10µM*,14.1µM*,-26.9,28.2*,-19.9,-1.7,92.8*,42.3*,19*,3.8%,Pol kappa inh-2=6.7*
CNC(=O)COC(=O)c1cc(-c2ccco2)nc2ccccc12,?,25.1µM*,-87.0*,3.55µM*,11.2µM*,-20.0,28.2*,-38.3,?,99.9*,21.2*,19*,1.1%,
CCOC(=O)c1cccc(NC(=O)CN2C(=O)c3ccccc3Sc3ncccc32)c1,-1.9%,6.1%,.,-8.0%,-3.4%,1.5,.,.,.,.,.,.,.,
Cc1nc(C)c(C(=O)Nc2ncc([N+](=O)[O-])s2)o1,17.8µM*,?,?,15.8µM*,8.91µM*,-8.4,35.5*,-5.5,-15.0,100.0*,.,?,.,Pol kappa inh-2=29.9*
CCc1ccc(-n2cccc2/C=C2/C(=N)N3C(=NC2=O)SN=C3S(C)(=O)=O)cc1,?,79.4µM*,-61.3*,6.31µM*,20µM*,3.9,31.6*,-30.1,?,73.0*,?,47.8*,.,Pol kappa inh-2=67*
